Screening results deposited in PubChem BioAssay by National Center for Advancing Translational Sciences (NCATS).
IL-1B inflam inh – inflammasome signaling inhibition, IL-1 beta readout | 360,000 compounds, 4.7% hits | THP-1 LPS/ATP IL-1B secretion, AlphaLISA, 16 h; stronger effect = lower value | activity change, % at 57.5 µM; in the data active = activity change below about -50%; inconclusive = mostly about -30% to -49%
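THP-1 cells pretreated 1 hr with compounds (up to 57.5 uM final), then stimulated with LPS (250 ng/mL final) plus ATP (1.25 mM final); secreted IL-1B measured by AlphaLISA after 16 hr, decreased signal indicating inhibition.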
TDP1 cell noCPT – qHTS for Inhibitors of human tyrosyl-DNA phosphodiesterase 1 (TDP1): qHTS in cells in absence of CPT; AID 686978, 2013; DT40 Tdp1-/- hTDP1 cells, no CPT, ATP luminescence, 48 h; Potency, µM (highest dose often 46.2 µM), actives largely listed as inhibitors; 420,000 compounds, 15% hits; note: nearly all actives have a fitted effect of over 55% in size
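Cells were dispensed at 400 per well, compounds added by pin tool, plates incubated ≥48 hr at 37 °C, then CellTiter-Glo added for 30 min at room temperature before luminescence reading. Line: DT40 Tdp1-/- complemented with hTDP1; camptothecin omitted.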
BCR signal inh – chronic active BCR signaling inhibition | ABC-DLBCL IkBa-CBG/CBR reporter, luminescence ratio, 4 h | Potency, µM (highest dose often 46.1 µM), usual class: inhibitors | 340,000 compounds, 0.05% hits; active = well fitted inhibition curve with a large enough effect in the signal ratio, with a control signal flat, not every such curve was filed as active; inconclusive = small, poorly fitted or top-dose-only effect, or effect the other way, or a change in a side signal; the % refers to the signal ratio
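Doxycycline induced both beetle luciferases in TMD8 lymphoma cells; IKK-driven degradation limits the IkappaBalpha-fused green signal, while red luminescence normalises for cell number and nonspecific effects. Compounds tested up to 46 uM, 4 hrs.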
SW480 rereplic – inducers of DNA re-replication in SW480 colon cancer cells; SW480 DNA re-replication, Hoechst DNA content imaging, 48 h; Potency, µM (titrated, usually from 46.1 µM), actives largely listed as activators; 340,000 compounds, 1.8% hits; note: nearly all actives have a fitted effect of over 55% in size
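Treated cells incubate 48 hr (37 C, 5% CO2), are stained 40 min with Hoechst, and nuclear fluorescence is enumerated; a rise in nuclei with high DNA signal marks re-replication.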
MCF10A rerep – DNA re-replication induction in MCF 10a cells | MCF 10A DNA re-replication, Hoechst nuclear intensity, 48 h | Potency, µM (titrated, usually from 46.1 µM), usual class: activators | 350,000 compounds, 2.9% hits | AID 624296; note: nearly all actives have a fitted effect of over 50% in size
DT40 TDP1 CPT – growth inhibition of DT40 Tdp1-/-;hTDP1 cells with camptothecin (screen for TDP1 inhibitors) | chicken DT40 Tdp1-/-;hTDP1 cells + 20 nM CPT, ATP luminescence, 48 h | Potency, µM (titrated, usually from 46.2 µM), most hits filed as inhibitors | 420,000 compounds, 12% hits | AID 686979; note: nearly all actives have a fitted effect of over 55% in size
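Cell growth measured by CellTiter-Glo luminescence after a minimum 48 h, 37 C compound exposure with 20 nM CPT in Tdp1-knockout DT40 cells stably expressing hTDP1, seeded 400/well; qHTS titration format.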
Numbers stand for hits; n = inactive; u = inconclusive; x = no result shown; [ ] = another dose, or the depositor's remark. The list is not random: actives were taken first. Their share in the collection is about 19%. Unless noted, calls come from the whole dose curve; as a rule, active = well fitted curve in the direction sought with a large enough effect; inconclusive = small, poorly fitted or top-dose-only effect, or another doubt; inactive = no such curve, though single readings can be large; an effect the other way counts as inactive or inconclusive.

SMILES | IL-1B inflam inh | TDP1 cell noCPT | BCR signal inh | SW480 rereplic | MCF10A rerep | DT40 TDP1 CPT
COc1ccc(OC)c(-c2csc(N(CC3CCCO3)C(=O)C3CCCCC3)n2)c1 (stereo not given) | n | 18.4µM | n | n | n | 20.6µM
O=C(Nc1ccc(C(=O)N2CCOCC2)cc1)Nc1cccc2ccccc12 | n | n | n | n | n | n
CCC(CC)C(=O)N(C)c1c(C)nc2c(OCC(=O)C(C)(C)C)cccn12 | n | u | x | x | x | n
COc1cc2ccc(C(=O)O)cc2cc1OC | n | n | x | x | x | n
COc1ccc(OC)c(S(=O)(=O)Oc2ccc(N)c3ccccc23)c1 | n | 23µM | x | u | n | u
Cc1c(C(=O)N(C)Cc2cccc(F)c2)oc2c(Cl)cccc12 | n | u | n | u | u | u
CC(=O)c1cccc(OCC(=O)N(C)CC(=O)Nc2ccc(F)cc2)c1 | n | n | n | n | n | n
C=CCc1cccc2cc(C(=O)N3CCN(C(=O)c4ccccc4)CC3)c(=O)oc12 | n | n | n | n | n | n
COc1ccc(S(=O)(=O)Nc2ccc3c(c2)C(=O)N([C@H](C)CO)C[C@H](C)[C@@H](CN(C)C(=O)Nc2ccc(C(F)(F)F)cc2)OCCCC[C@H](C)O3)cc1 | u | 23.1µM | x | x | x | u
CC1CCC/C=C/C(=O)c2c(O)cc(O)cc2CC(=O)O1 (stereo not given) | -115 | 4.1µM | u | u | 1µM | 4.6µM
CCCCOc1ccc(C(=O)NCCc2csc3nc(-c4ccccc4F)nn23)cc1 | x | u | x | x | x | 25.9µM
Nc1c(C(=O)Nc2ccc3c(c2)OCCO3)nnn1Cc1cccc(Cl)c1 | n | 16µM | n | n | u | u
O=C(CN1CCN(c2ccccn2)CC1)Nc1ccc([N+](=O)[O-])cc1C(=O)Nc1ccccc1F | n | 7.31µM | n | n | n | 23.1µM
CS(=O)(=O)N1CCC2(CCN(c3ccccn3)CC2)CC1 | x | n | x | x | x | n
COc1cc(/C=C/C(=O)OCC(=O)N2CCC(C)CC2)ccc1OCC#N | n | n | n | n | n | n
CC(C)(C)S(=O)(=O)N1C[C@@H]2CC/C=C\C/C=C\2[C@H]1CCO | n | 8.2µM | x | n | n | 13µM
Cc1cccc(CNC(=O)c2ccc(NC(=O)C3=CSCCO3)cc2)c1 | n | u | n | n | n | u
Cc1ccc(NC2=C/C(=N/S(=O)(=O)c3cccs3)c3ccccc3C2=O)cc1C | n | 7.31µM | n | n | u | u
COc1ccccc1N(C)S(=O)(=O)c1ccc(C)c(C(=O)N2CCCCCC2)c1 | n | 7.3µM | n | n | n | 7.3µM
COc1cccc(N(C(=O)c2snc(C(N)=O)c2N)C(C(=O)NCC2CCCO2)c2cccs2)c1 (stereo not given) | n | 16.4µM | n | n | n | u
Cc1ccc(C(=O)N/C(=C\c2ccc(Cl)cc2)C(=O)NCCN2CCOCC2)cc1 | n | n | n | n | n | n
O=C1CCCN1CCCn1cnc2c([nH]c3ccc(F)cc32)c1=O | n | n | n | n | n | n
C(=N\Nc1ccccn1)/c1ccc(N2CCOCC2)cc1 | n | 16.4µM | u | n | n | 23.1µM
CCc1c(O)nc(SCC(=O)N2CCc3cc(OC)c(OC)cc3[C@@H]2C)[nH]c1=O | n | n | n | n | n | n
NNC(=O)[C@H](Cc1ccccc1)NC(=O)NCCc1ccccc1 | n | n | u | n | n | n
SMILES | IL-1B inflam inh | TDP1 cell noCPT | BCR signal inh | SW480 rereplic | MCF10A rerep | DT40 TDP1 CPT
COC(=O)c1cc2sc(Cl)cc2n1CC(=O)Nc1cccc(SC)c1 | n | n | n | u | u | n
CCNC(=O)COc1ccc(/C=C2\COc3ccccc3C2=O)cc1OC | -102.2 | 13µM | u | u | u | 14.6µM
CN1CCN(S(=O)(=O)c2ccc(NC(=O)c3ccc(Br)s3)cc2)CC1 | n | u | n | u | 15µM | u
C[C@@H]1CN(S(=O)C(C)(C)C)[C@@H](CCO)/C1=C\CCO (stereo not given in full) | n | n | x | n | u | n
CCCC(=O)N1CCC1(C)C(=O)Nc1ccc2nccnc2c1 (stereo not given) | n | n | x | x | x | u
O=C(c1ccc(Cl)cc1)N1CCN(c2ccnc3cc(Cl)ccc23)CC1 | -92.2 | 13µM | u | n | n | u
CNC[C@H](Cc1cccc2ccccc12)NC[C@H](CCSC)NCC1CCC(C(C)(C)C)CC1 (stereo not given in full) | x | x | n | x | x | x
Cc1cccc(NC(=O)CSc2nc3ccc(NC(=O)COc4ccc(Cl)cc4)cc3s2)c1 | x | 6.5µM | x | x | x | 7.3µM
CC(C)C(=O)Nc1ccc(NC(=O)c2ccc(COc3ccccc3)cc2)cc1 | n | n | u | n | n | n
O=C(CC12CC3CC(CC(C3)C1)C2)N/N=C/c1ccc([N+](=O)[O-])o1 | u | 23.1µM | n | u | u | 9.2µM
O=c1cc(SCc2ccccc2)nc[nH]1 | -80 | n | x | n | n | n
CN1CCN(c2nc(-c3ccc(Cl)cc3)nc3ccccc23)CC1 | -89 | 16µM | n | n | n | u
CCOc1ccc(N=Cc2c(O)c3ccccc3oc2=O)cc1 | n | n | n | n | n | n
O=C(N/N=C\C=C\c1ccco1)C1COc2ccccc2O1 (stereo not given) | n | 10µM | u | u | u | 2.6µM
O=C(CSc1ccccc1C(=O)N1CCN(c2ccc([N+](=O)[O-])cc2)CC1)N1CCCC1 | n | 15µM | n | n | n | 12µM
C=CCN(Cc1ccc(Cl)s1)C(=O)c1cc(S(=O)(=O)N2CCOCC2)ccc1F | n | 13µM | n | n | n | 18µM
Cc1oc(-c2ccc(C(=O)Nc3cccc(C(F)(F)F)c3)cc2)nc1CSc1ccccc1 | x | 16µM | x | x | x | 23µM
CCN(C(=O)CSc1cc(-c2ccccc2)c2ccc(OC)cc2n1)C1CCS(=O)(=O)C1 (stereo not given) | -61 | u | u | n | u | u
COc1ccc(N2C(=O)[C@H]3[C@@H](C2=O)C2c4ccccc4C=NN2[C@H]3C(=O)C(C)(C)C)cc1 (stereo not given in full) | n | n | n | n | n | n
NC(=O)CSc1ccc2nnc(-c3ccncc3)n2n1 | x | n | x | x | x | n
COc1cc(/C=N/NC(=S)NCc2ccccc2)ccc1OCC#N | n | 23µM | n | n | n | 21µM
O=C(COC(=O)C12CC3CC(CC(C3)C1)C2)NNC(=O)c1ccccc1 | n | n | n | n | u | n
CCOc1ccc(S(=O)(=O)Nc2cccc(C(=O)NCCCn3ccnc3)c2)cc1 | n | n | n | n | n | u
